High-throughput results: PubChem BioAssay, National Center for Advancing Translational Sciences (NCATS)
In the library only some 17% were active in any assay of this set; here they are far more common.
DT40 TDP1 no CPT = qHTS for Inhibitors of human tyrosyl-DNA phosphodiesterase 1 (TDP1): qHTS in cells in absence of CPT; DT40 Tdp1-/- hTDP1 cells, no CPT, ATP luminescence, 48 h; Potency, µM (titrated, usually from 46.2 µM), actives largely listed as inhibitors; 15% of 420,000 active; AID 686978, 2013; also: nearly all actives have a fitted effect of over 55% in size
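Chicken DT40 Tdp1-/- cells stably complemented with human TDP1 were seeded at 400 cells/well with DMSO in place of 20 nM camptothecin. After compound pinning, cells grew at least 48 hr at 37 °C; viability read by CellTiter-Glo luminescence.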
TDP1 cell CPT = qHTS for Inhibitors of human tyrosyl-DNA phosphodiesterase 1 (TDP1): qHTS in cells in presence of CPT | chicken DT40 Tdp1-/-;hTDP1 cells + 20 nM CPT, ATP luminescence, 48 h | Potency, µM (series often up to 46.2 µM), actives largely listed as inhibitors | 12% of 420,000 active | AID 686979, 2013; also: nearly all actives have a fitted effect of over 55% in size
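Chicken DT40 Tdp1-/- cells stably complemented with human TDP1 were seeded at 400 cells/well in medium containing 20 nM camptothecin, exposed to pin-transferred compounds, and grown at 37 °C for at least 48 hr. Viability was read as ATP luminescence.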
HepG2 viability = qHTS for Inhibitors of TGF-b: Cytotox Counterscreen; 0.76% of 410,000 active; HepG2 CAGA-GFP viability, ATP luminescence, 18 h; Potency, µM (highest dose often 46.1 µM), actives largely listed as cytotoxic; AID 588856, 2011
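CellTiter-Glo luminescence gave cytotoxicity after 18 hours at 37 degrees C. The cells were HepG2 CAGA-GFP in 1% FBS DMEM, stimulated with 500 pg/mL TGF-beta after compound addition. %Activity was normalised to no-cell wells (complete cell-killing) and DMSO (no toxicity), and curves were fitted and classified.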
TGFb inhibitor = qHTS for Inhibitors of TGF-b. HepG2 CAGA-GFP TGF-b/SMAD3 reporter, GFP fluorescence, 18 h; TGF-beta stimulated, 500 pg/mL final. Potency, µM (highest dose often 46.1 µM), hits mostly inhibitors. 1.2% of 410,000 active. AID 588855, 2011; also: nearly all actives have a fitted effect of over 65% in size
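TGF-beta reporter screen: HEPG2 CAGA-GFP, 1% FBS, 500 pg/mL TGF-beta final, 18 h; per-cell GFP summed per well; curves fitted and categorized by class.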
HT1080 IDH1KD tx = qHTS for induction of synthetic lethality in tumor cells producing 2HG: qHTS for the HT-1080-IDH1KD cell line; HT-1080 IDH1 knockdown viability, ATP luminescence, 48 h; Potency, µM (series often up to 46.1 µM), actives largely listed as cytotoxic; 2% of 360,000 active; AID 686971, 2013
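Luminescent ATP read-out (CellTiter-Glo, 10 min at room temperature) after 48 h compound exposure at 37 °C gave viability of IDH1-knockdown HT-1080 cells. Activity was normalised to DMSO and cell-free wells, then fitted as concentration-response curves.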
HT1080-NT tox = qHTS for induction of synthetic lethality in tumor cells producing 2HG: qHTS for the HT-1080-NT fibrosarcoma cell line | 1.6% of 360,000 active | HT-1080-NT fibrosarcoma viability, CellTiter-Glo ATP luminescence, 48 h | Potency, µM (titrated, usually from 46.1 µM), actives largely listed as cytotoxic;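 also: NT is the 2HG producing partner of a matched IDH1 knockdown line; nearly all actives have a fitted effect of over 55% in size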
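Luminescent CellTiter-Glo readout after 48 hours of compound exposure at 37 degrees C defined viability of HT-1080-NT cells. Activity was normalized to DMSO wells and cell-free media wells; concentration-response curves were fitted and assigned curve classes.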
A number is an active result; - = inactive; ? = inconclusive; . = not tested or not shown. Calls follow the shape of the dose curve; as a rule, active = well fitted curve in the direction sought with a large enough effect; inconclusive = small, poorly fitted or top-dose-only effect, or another doubt; inactive = no such curve, though single readings can be large; an effect the other way counts as inactive or inconclusive.

SMILES | DT40 TDP1 no CPT | TDP1 cell CPT | HepG2 viability | TGFb inhibitor | HT1080 IDH1KD tx | HT1080-NT tox
Cc1nnc(NC(=O)c2ccc(S(=O)(=O)N3CCCCC3C)cc2)o1 (stereo not drawn) | - | - | - | - | - | -
CC(C)(C)Nc1nc(SCC(=O)Nc2ccccc2)nc(N2CCOCC2)n1 | 23µM | ? | - | - | - | -
CC(Oc1ccccc1F)C(=O)NCC1(N2CCOCC2)CCCCC1 (stereo not drawn) | 18µM | ? | - | - | . | .
CCN(CC)S(=O)(=O)c1ccc(C(=O)NC(=S)N2CCCCC2C)cc1 (stereo not drawn) | 16µM | ? | - | - | - | -
COc1ccccc1S(=O)(=O)N(C)C[C@H]1Oc2cc(C#CCC3CCCC3)ccc2S(=O)(=O)N([C@H](C)CO)C[C@H]1C | 8.2µM | 13µM | - | ? | - | -
O=C(C(=O)N1CCC(c2ccccc2)CC1)c1cccc([N+](=O)[O-])c1 | ? | - | . | . | - | -
Cc1c(Cc2ccccc2)c(=O)oc2c(C)c(OCC(=O)N[C@@H](Cc3ccccc3)C(=O)O)ccc12 | - | - | - | - | - | -
C=C(C)COc1ccc(-c2n[nH]c(C)c2Oc2ccccc2OC)c(O)c1 | ? | 14.6µM | - | ? | ? | ?
CCOC(=O)[C@]12CCCC=C1N(Cc1ccccc1)C(=O)[C@H](CC(=O)NCCc1ccccc1OC)C2 | 13µM | ? | . | . | - | -
COc1ccc(/C=N/NC(=O)c2cccnc2)c2ccccc12 | - | - | - | ? | - | -
N#Cc1cccc(NC(=O)c2cc(C3CCCCN3S(=O)(=O)c3ccccc3)on2)c1 (stereo not drawn) | 16µM | ? | - | - | - | -
CCOc1ccc(CCN2C(=O)C(=O)N([C@@H](CC(C)C)CN3CCC[C@@H]3CN3C(=O)C(=O)NC[C@@H]3Cc3ccccc3)C[C@@H]2CC(C)C)cc1 | 23µM | ? | - | 10µM | ? | ?
CSc1nnc(-c2cc(Br)ccc2N=Cc2c(C)[nH]n(-c3ccccc3)c2=O)c(=O)[nH]1 | ? | - | - | - | - | -
COc1ccc(-c2cc([C@H]3[C@H]4C=CC[C@@H](C)[C@@H]4C(=O)N3Cc3ccccc3)ccc2F)cc1 | 15µM | 13µM | - | - | ? | ?
O=C(CNS(=O)(=O)c1c(Cl)cccc1Cl)OCC(=O)N1CCN(c2ccccc2)CC1 | - | - | - | - | - | -
Cc1noc(C)c1C(=O)N(C)C[C@@H]1OCc2ccccc2-c2c(n(C)c3ccccc23)C(=O)N([C@H](C)CO)C[C@H]1C | 18µM | ? | - | - | - | -
Cc1ccc(C(=O)OCC(=O)Nc2sccc2C(N)=O)cc1NC(=O)c1ccco1 | 6.5µM | ? | - | - | - | -
O=C(NCC(c1ccc2c(c1)OCO2)N1CCN(c2ccccc2)CC1)c1ccc(F)c(F)c1 (stereo not drawn) | 2.31µM | 5.17µM | - | ? | . | .
Cc1ccc(OCC(=O)c2cc(C)n(CC(F)(F)F)c2C)c([N+](=O)[O-])n1 | ? | - | - | - | ? | -
Cc1[nH]c(C)c(S(=O)(=O)N(Cc2ccccc2)C(C)(C)C)c1C(=O)N1CCCC1 | - | ? | - | - | - | -
COc1ccc(CNC(=O)COC(=O)/C=C/c2cccc(Cl)c2)cc1 | - | - | - | - | - | -
O=C(Nc1ccc(N2CCCC2)c(Cl)c1)c1ccco1 | ? | ? | - | - | - | -
Cc1ccc(C)c(OCCOCCn2c(-c3ccc(Br)cc3)nc3ccccc3c2=O)c1C | - | ? | - | - | . | .
COc1ccc(CC(=O)NC2CC(=O)N(c3ccc4c(c3)OCCO4)C2)cc1 (stereo not drawn) | - | - | - | - | . | .
COc1ccc(/C=C2\SC(=S)N(CC(=O)NC3C=CS(=O)(=O)C3)C2=O)cc1 (stereo not drawn) | 3.7µM | 6.5µM | - | - | - | -
COc1cc2[nH]c(=O)n(CCCCCC(=O)N3CCN(c4ccccn4)CC3)c(=O)c2cc1OC | ? | ? | - | - | - | -
O=C(NCc1ccncc1)C1Cc2c(-c3ccc4c(c3)OCO4)ccnc2O1 (stereo not drawn) | 13µM | ? | - | - | ? | ?
O=C(NCc1ccccc1)C(c1ccccc1)n1c(C2CC2)nc2ccccc21 (stereo not drawn) | ? | ? | . | . | - | -
CCOc1cc(N2CCOCC2)c(OCC)cc1NC(=O)C(NC(=O)c1c(F)cccc1F)C(C)C (stereo not drawn) | 9.2µM | ? | - | - | - | -
